Targets with a hit are over-represented here; the source holds about 7,900 in all. About 0.6% of all pairs of compound and target were hits. Unmarked numbers belong to inactive results.
Assays:
Experiment in all cases: log2 fold change, soluble protein after heating vs DMSO (PISA); higher = thermal stabilisation; K562 cells, 10 uM, 30 min; active = over 0.2 and 3.5 SD of the protein, either way, in both replicates (recomputed)
[1] = compound: CS(=O)(=O)c1ccc(-c2cnc(N)c(C(=O)Nc3ccccc3)n2)cc1
In short: (§1)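 K562 cells at 2×10^6 cells/mL were given 10 μM compound for 30 min. Aliquots then went through 3 min of heating across 48°C-58°C, were pooled, and were extracted in PBS with 0.5% NP-40 at 4°C, and the supernatant after 21,000xg for 90 min was quantified by TMTpro 16plex LC-MS/MS with channel sums equalised. Thermal stability relative to control samples, from duplicates, is given as log2 fold change.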

crizotinib = compound: C[C@@H](Oc1cc(-c2cnn(C3CCNCC3)c2)cnc1N)c1c(Cl)ccc(F)c1Cl [crizotinib]
In short: as §1

[2] = compound: C[C@@H]1COCCN1C2=NC(=NC(=C2)C3(CC3)S(=O)(=O)C)C4=C5C=CNC5=CC=C4
In short: as §1

[3] = compound: C[C@H](C1=CC=C(C=C1)C(=O)NC2=C3C=CNC3=NC=C2)N
In short: as §1

duvelisib = compound: C[C@H](Nc1ncnc2nc[nH]c12)c1cc2cccc(Cl)c2c(=O)n1-c1ccccc1 [duvelisib]
In short: as §1

gandotinib = compound: Cc1cc(Nc2cc(CN3CCOCC3)c3nc(C)c(Cc4ccc(Cl)cc4F)n3n2)n[nH]1 [gandotinib]
In short: as §1

tozasertib = compound: Cc1cc(Nc2cc(N3CCN(C)CC3)nc(Sc3ccc(NC(=O)C4CC4)cc3)n2)n[nH]1 [tozasertib]
In short: as §1

[4] = compound: Cc1cc(SCc2sc(-c3ccc(C(F)(F)F)cc3)nc2C)ccc1OCC(=O)O
In short: as §1

doramapimod = compound: Cc1ccc(-n2nc(C(C)(C)C)cc2NC(=O)Nc2ccc(OCCN3CCOCC3)c3ccccc23)cc1 [doramapimod]
In short: as §1

ispinesib = compound: Cc1ccc(C(=O)N(CCCN)[C@@H](c2nc3cc(Cl)ccc3c(=O)n2Cc2ccccc2)C(C)C)cc1 [ispinesib]
In short: as §1

UniProt Q9BVS4, sequence (Q9BVS4 whole entry, looked up): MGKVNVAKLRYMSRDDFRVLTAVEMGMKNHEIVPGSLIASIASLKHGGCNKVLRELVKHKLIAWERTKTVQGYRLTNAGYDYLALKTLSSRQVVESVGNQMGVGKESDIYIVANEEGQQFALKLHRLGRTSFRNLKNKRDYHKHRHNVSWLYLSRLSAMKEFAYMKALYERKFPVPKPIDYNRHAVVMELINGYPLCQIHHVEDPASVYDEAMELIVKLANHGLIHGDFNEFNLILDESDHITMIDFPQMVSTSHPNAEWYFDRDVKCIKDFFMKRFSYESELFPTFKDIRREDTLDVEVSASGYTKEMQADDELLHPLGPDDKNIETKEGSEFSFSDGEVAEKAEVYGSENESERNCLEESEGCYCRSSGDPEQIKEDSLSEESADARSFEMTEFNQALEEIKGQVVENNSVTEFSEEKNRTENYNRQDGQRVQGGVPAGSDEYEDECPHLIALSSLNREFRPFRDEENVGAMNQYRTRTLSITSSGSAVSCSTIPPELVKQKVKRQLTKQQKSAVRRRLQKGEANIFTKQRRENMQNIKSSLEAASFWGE
UniProt Q96EE3, sequence (Q96EE3 whole entry, looked up): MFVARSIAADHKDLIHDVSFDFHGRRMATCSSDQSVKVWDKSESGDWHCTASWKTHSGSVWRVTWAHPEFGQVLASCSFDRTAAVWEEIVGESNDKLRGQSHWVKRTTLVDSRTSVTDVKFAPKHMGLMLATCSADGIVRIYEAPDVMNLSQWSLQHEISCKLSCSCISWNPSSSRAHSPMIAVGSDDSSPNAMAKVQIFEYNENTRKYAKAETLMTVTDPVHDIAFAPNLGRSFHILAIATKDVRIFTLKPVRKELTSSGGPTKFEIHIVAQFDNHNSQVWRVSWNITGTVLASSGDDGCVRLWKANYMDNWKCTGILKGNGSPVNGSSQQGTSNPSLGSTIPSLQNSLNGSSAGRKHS
UniProt Q9NR46, sequence (Q9NR46 whole entry, looked up): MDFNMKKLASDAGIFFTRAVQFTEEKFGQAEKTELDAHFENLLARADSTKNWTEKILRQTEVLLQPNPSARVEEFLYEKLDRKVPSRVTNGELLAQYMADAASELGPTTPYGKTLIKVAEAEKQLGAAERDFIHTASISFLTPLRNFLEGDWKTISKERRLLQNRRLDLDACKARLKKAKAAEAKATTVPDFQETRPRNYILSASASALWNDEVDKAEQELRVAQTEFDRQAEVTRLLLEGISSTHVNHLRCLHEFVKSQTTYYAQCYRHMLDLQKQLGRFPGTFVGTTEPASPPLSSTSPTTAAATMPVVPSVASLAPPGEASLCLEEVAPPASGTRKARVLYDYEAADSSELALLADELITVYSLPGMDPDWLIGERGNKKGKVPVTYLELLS
UniProt Q9BY42, sequence (Q9BY42 whole entry, looked up): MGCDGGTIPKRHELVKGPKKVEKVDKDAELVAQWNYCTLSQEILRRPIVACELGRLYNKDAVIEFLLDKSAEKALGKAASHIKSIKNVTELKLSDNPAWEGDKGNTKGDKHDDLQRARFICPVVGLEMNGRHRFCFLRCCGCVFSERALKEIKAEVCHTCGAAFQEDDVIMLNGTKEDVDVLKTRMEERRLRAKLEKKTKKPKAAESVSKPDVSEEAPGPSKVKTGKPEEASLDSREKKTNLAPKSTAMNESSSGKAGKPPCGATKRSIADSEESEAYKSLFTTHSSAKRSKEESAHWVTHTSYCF
UniProt O00560, sequence (O00560 whole entry, looked up): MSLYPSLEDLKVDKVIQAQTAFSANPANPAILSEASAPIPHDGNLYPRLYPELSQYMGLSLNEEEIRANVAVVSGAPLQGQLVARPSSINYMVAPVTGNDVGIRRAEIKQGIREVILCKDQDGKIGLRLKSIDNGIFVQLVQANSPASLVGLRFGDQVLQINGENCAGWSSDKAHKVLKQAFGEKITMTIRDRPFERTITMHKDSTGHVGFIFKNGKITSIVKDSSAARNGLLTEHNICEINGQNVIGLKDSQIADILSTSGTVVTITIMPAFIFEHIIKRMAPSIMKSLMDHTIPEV
UniProt Q9NSI8, sequence (Q9NSI8 whole entry, looked up): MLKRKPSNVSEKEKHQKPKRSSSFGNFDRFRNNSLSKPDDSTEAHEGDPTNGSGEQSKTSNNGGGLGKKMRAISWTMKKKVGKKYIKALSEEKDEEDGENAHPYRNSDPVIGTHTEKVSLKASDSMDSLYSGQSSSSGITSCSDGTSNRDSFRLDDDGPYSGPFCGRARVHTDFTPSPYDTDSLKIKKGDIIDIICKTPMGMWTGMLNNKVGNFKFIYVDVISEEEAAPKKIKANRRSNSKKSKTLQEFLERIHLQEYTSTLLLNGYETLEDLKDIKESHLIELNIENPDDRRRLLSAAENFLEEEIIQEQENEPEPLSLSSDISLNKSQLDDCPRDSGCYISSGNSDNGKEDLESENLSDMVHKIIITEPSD
UniProt Q6NUM9, sequence (Q6NUM9 whole entry, looked up): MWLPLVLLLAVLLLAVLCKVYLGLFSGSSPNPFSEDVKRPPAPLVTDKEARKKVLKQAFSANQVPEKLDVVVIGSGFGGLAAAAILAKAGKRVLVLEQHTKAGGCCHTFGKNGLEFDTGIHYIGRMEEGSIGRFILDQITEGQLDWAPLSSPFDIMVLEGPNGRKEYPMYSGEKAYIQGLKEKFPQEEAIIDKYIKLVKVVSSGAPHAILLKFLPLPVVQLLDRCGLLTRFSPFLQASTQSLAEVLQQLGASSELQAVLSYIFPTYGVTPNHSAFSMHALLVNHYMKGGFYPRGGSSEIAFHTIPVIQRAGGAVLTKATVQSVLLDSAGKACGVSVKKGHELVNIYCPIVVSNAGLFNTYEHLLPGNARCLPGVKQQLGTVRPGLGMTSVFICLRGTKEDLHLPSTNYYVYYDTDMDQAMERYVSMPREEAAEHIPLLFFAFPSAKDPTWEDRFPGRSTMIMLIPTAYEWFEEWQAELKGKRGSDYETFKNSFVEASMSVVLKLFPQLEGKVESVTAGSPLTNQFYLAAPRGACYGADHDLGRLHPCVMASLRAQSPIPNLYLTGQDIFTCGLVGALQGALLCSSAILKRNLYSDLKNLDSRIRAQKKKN
UniProt Q86TU7, sequence (Q86TU7 whole entry, looked up): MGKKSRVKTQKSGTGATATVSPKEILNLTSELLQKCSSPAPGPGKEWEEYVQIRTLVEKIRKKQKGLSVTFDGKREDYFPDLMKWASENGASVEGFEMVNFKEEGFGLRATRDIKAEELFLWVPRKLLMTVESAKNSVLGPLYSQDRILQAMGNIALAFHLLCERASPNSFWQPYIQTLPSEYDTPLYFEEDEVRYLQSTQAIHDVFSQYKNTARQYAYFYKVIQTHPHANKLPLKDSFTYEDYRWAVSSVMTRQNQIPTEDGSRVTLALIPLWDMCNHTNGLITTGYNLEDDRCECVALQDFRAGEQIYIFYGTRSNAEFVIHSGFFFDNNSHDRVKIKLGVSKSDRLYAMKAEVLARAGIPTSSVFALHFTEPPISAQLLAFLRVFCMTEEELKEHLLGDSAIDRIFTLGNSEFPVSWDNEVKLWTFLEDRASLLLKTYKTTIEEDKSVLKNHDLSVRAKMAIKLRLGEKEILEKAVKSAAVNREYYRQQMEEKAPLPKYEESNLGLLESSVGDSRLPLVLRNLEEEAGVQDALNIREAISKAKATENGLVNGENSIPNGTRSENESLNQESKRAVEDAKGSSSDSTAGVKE
UniProt Q92930, sequence (Q92930 whole entry, looked up): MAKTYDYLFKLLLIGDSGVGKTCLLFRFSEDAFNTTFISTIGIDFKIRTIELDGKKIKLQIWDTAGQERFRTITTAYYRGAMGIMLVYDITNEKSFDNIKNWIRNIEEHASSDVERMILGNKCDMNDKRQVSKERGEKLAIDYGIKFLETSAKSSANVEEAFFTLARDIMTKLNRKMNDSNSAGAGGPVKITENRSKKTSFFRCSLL
UniProt P18754, sequence (P18754 whole entry, looked up): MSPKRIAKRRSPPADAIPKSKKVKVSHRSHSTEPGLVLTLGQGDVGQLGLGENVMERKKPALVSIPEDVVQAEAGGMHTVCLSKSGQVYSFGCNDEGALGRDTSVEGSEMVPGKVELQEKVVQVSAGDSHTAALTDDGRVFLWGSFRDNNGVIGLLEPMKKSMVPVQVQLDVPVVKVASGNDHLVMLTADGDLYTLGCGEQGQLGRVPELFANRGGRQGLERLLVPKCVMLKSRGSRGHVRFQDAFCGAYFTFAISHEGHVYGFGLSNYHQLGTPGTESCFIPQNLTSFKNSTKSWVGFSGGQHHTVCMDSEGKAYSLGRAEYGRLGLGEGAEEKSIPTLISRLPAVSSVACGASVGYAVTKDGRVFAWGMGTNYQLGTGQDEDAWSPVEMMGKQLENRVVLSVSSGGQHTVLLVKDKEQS
UniProt O43665, sequence (O43665 whole entry, looked up): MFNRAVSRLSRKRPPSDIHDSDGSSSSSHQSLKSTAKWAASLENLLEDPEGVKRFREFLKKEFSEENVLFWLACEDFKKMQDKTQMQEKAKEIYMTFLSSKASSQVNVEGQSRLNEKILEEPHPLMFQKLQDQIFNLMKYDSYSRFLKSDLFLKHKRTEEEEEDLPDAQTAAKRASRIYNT
UniProt Q8TBN0, sequence (Q8TBN0 whole entry, looked up): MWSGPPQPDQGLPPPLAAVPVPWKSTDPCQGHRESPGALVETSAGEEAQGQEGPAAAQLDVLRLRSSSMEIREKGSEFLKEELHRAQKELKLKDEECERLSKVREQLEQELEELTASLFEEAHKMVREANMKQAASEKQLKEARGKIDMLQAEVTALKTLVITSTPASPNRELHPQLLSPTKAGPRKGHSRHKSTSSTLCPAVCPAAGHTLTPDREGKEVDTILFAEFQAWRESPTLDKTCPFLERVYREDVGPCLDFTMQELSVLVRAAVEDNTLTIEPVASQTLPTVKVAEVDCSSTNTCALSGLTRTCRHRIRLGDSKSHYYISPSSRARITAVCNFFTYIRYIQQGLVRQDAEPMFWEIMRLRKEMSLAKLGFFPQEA

Target | log2 fold change [1] | log2 fold change (crizotinib) | log2 fold change [2] | log2 fold change [3] | log2 fold change (duvelisib) | log2 fold change (gandotinib) | log2 fold change (tozasertib) | log2 fold change [4] | log2 fold change (doramapimod) | log2 fold change (ispinesib)
RPS13 (UniProt P62277) | -0.053 | 0.076 | -0.548 | 0.403 | -0.201 | 0.296 | 0.021 | -0.013 | 0.247 | -0.195
RPS3 (UniProt P23396) | -0.07 | 0.025 | -0.258 | 0.203 | -0.06 | 0.134 | 0.022 | 0.045 | 0.077 | -0.127
RBM33 (UniProt Q96EV2) | -0.01 | 0.058 | -0.063 | -0.077 | 0.016 | 0.03 | -0.019 | 0.043 | -0.022 | -0.085
SCAF8 isoform 2 (UniProt Q9UPN6) | 0.085 | -0.011 | 0.1 | -0.018 | 0.053 | -0.098 | -0.039 | 0.065 | 0.003 | -0.181
RBM26 isoform 3 (UniProt Q5T8P6) | 0.066 | – | – | – | – | – | – | – | – | –
RTN4IP1 (UniProt Q8WWV3) | 0.015 | -0.084 | 0.064 | -0.045 | 0.276 | 0.117 | -0.108 | 0.225 | 0.041 | -0.137
SAFB2 (UniProt Q14151) | -0.079 | -0.016 | -0.316 | 0.164 | -0.155 | 0.184 | -0.027 | 0.006 | 0.089 | -0.043
RTF2 (UniProt Q9BY42) | -0.005 | 0.234 | -0.061 | -0.089 | 0.116 | 0.104 | 0.166 | -0.003 | -0.083 | 0.151
RAD50 isoform 2 (UniProt Q92878) | 0.031 | 0.064 | 0.044 | -0.039 | 0.02 | -0.017 | 0.029 | 0.021 | -0.023 | 0.033
SHROOM2 (UniProt Q13796) | 0.093 | 0.005 | 0.013 | -0.099 | 0.059 | 0.397 | -0.195 | -0.233 | 0.008 | –
RPS18 (UniProt P62269) | -0.022 | 0.033 | -0.244 | 0.222 | -0.076 | 0.129 | 0.016 | -0.002 | 0.105 | -0.074
RCC1 isoform 2 (UniProt P18754) | 0.418 (active) | -0.032 | 0.13 | -0.04 | 0.158 | -0.1 | -0.002 | 0.154 | -0.008 | -0.007
RAC1 (UniProt P63000) | -0.094 | 0 | -0.04 | -0.06 | 0.001 | -0.037 | 0.065 | -0.044 | 0.112 | 0.024
RAB8B (UniProt Q92930) | -0.212 | 0 | -0.046 | -0.345 | -0.028 | -0.086 | -0.076 | 0.005 | 0.034 | 0.01
RGS10 (UniProt O43665) | 0.014 | -0.045 | 0.012 | -0.231 | 0.008 | -0.023 | 0.053 | 0.024 | 0.006 | 0.017
RETSAT (UniProt Q6NUM9) | -0.038 | 0.005 | -0.129 | -0.003 | 0.083 | 0.284 | -0.103 | 0.036 | 0.147 | -0.008

Target | log2 fold change [1] | log2 fold change (crizotinib) | log2 fold change [2] | log2 fold change [3] | log2 fold change (duvelisib) | log2 fold change (gandotinib) | log2 fold change (tozasertib) | log2 fold change [4] | log2 fold change (doramapimod) | log2 fold change (ispinesib)
SEH1L isoform 1 (UniProt Q96EE3) | -0.03 | 0.04 | -0.008 | -0.028 | 0.016 | -0.069 | 0.011 | 0.01 | 0.011 | 0.054
SETD3 (UniProt Q86TU7) | 0.007 | 0.051 | 0.076 | -0.012 | 0.005 | 0.021 | -0.037 | 0.012 | -0.026 | 0.059
SDCBP (UniProt O00560) | -0.003 | -0.216 | 0.101 | -0.043 | -0.008 | 0.094 | 0.048 | 0.086 | -0.006 | -0.361 (active)
SH3GLB2 (UniProt Q9NR46) | 0.031 | -0.104 | -0.101 | 0.013 | -0.022 | -0.183 | 0.014 | 0.073 | 0.013 | -0.052
RPS25 (UniProt P62851) | -0.101 | -0.041 | -0.286 | 0.239 | -0.083 | 0.239 | 0.028 | 0.032 | 0.178 | -0.148
RPA1 (UniProt P27694) | -0.028 | -0.019 | -0.199 | 0.036 | -0.035 | -0.103 | 0.015 | 0.022 | -0.05 | 0.004
RAB3IL1 (UniProt Q8TBN0) | 0.009 | 0.086 | 0.071 | 0.031 | 0.026 | 0.012 | 0 | -0.009 | -0.021 | 0.04
SAMSN1 isoform 3 (UniProt Q9NSI8) | 0.024 | -0.082 | 0.043 | -0.027 | 0.006 | -0.077 | -0.013 | 0.019 | -0.052 | -0.069
RB1CC1 (UniProt Q8TDY2) | 0.062 | 0.041 | -0.006 | 0.033 | -0.006 | 0.132 | -0.013 | 0.011 | 0.037 | -0.02
SEC31A (UniProt O94979) | 0.045 | -0.011 | 0.007 | 0.084 | 0.004 | -0.158 | 0.049 | 0.064 | 0 | 0.034
RBM27 (UniProt Q9P2N5) | 0.006 | 0.021 | 0.026 | -0.174 | 0.001 | -0.019 | 0.027 | 0.09 | -0.035 | -0.122
RIOK2 (UniProt Q9BVS4) | 0.059 | -0.057 | -0.167 | 0.189 | -0.037 | 0.263 | -0.001 | 0.053 | 0.084 | -0.019
RNF167 (UniProt Q9H6Y7) | 0.087 | -0.133 | -0.097 | 0.082 | -0.026 | -0.045 | 0.027 | 0.018 | -0.056 | -0.668 (active)
RNF2 (UniProt Q99496) | 0.008 | -0.028 | -0.013 | -0.105 | -0.033 | -0.091 | 0.149 | 0.073 | -0.093 | –
RALY (UniProt Q9UKM9) | -0.149 | -0.068 | -0.138 | 0.316 | -0.161 | 0.098 | 0.051 | 0.043 | 0.01 | -0.082

Source: the supplement of paper PMC10849652
